This is an account of results in PubChem BioAssay AID1159580 (chemical genetic matrix, 2015).

The nature of this assay: chemical genetic growth profiling, strain panel (AID 1159580).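 Also: tested at 20 µM; growth read once vehicle control cultures reached saturation at 30 °C; 1 = growth at the plate median or of vehicle wells; lower values mean less growth of the strain.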 Particulars: growth OD.
[1] abbreviates: S. cerevisiae deletion strains, locus YAL013W, strain DEP1, active compounds read low.
Where [2] appears, read: S. cerevisiae deletion strains, locus YDR150W, strain NUM1, active compounds read low.
The mark [3] stands for this setting: S. cerevisiae deletion strains, locus YJR075W, strain HOC1, active compounds read low.
Setting [4] is: S. cerevisiae deletion strains, locus YMR263W, strain SAP30, active compounds read low.
Where [5] appears, read: S. cerevisiae deletion strains, locus YMR307W, strain GAS1, active compounds read low.
The mark [6] stands for this setting: S. cerevisiae deletion strains, locus YNL322C, strain KRE1, active compounds read low.
[7] abbreviates: S. cerevisiae deletion strains, locus YPL055C, strain LGE1, active compounds read low.

About 2,000 (36%) of roughly 5,500 compounds were called active. Another 18% or so got no clear call; they are omitted. The list shows a part of the results. Values without a mark were called inactive. Rule as the data show it: active = normalized growth mostly below about 0.91 (no sharp cut-off); inconclusive = no clear call, values can overlap the other calls; inactive = mostly above about 0.92.

On to `O=c1cc(C(F)(F)F)[nH]c2cc(Cl)cc(Cl)c12`, for which the normalized growth runs as follows: under setting [1], 0.59 (active); (S. cerevisiae deletion strains, locus YBR229C, strain ROT2, active compounds read low) 0.47 (active); (S. cerevisiae deletion strains, locus YCL061C, strain MRC1, active compounds read low) 0.649 (active); (S. cerevisiae deletion strains, locus YDL101C, strain DUN1, active compounds read low) 0.513 (active); under setting [2], 0.627 (active); (S. cerevisiae deletion strains, locus YEL061C, strain CIN8, active compounds read low) 0.745 (active). Further, the normalized growth (S. cerevisiae deletion strains, locus YGR078C, strain PAC10, active compounds read low) was 0.475 (active); the normalized growth (S. cerevisiae deletion strains, locus YHR030C, strain SLT2, active compounds read low) is 0.564 (active); the normalized growth (S. cerevisiae deletion strains, locus YHR087W, strain rtc3, active compounds read low) is 0.544 (active); the normalized growth (S. cerevisiae deletion strains, locus YJL187C, strain SWE1, active compounds read low) was 1.01; the normalized growth (S. cerevisiae deletion strains, locus YJR043C, strain POL32, active compounds read low) is 0.697 (active); the normalized growth under setting [3] was 0.514 (active). The normalized growth is 0.356 (active) (S. cerevisiae deletion strains, locus YLR039C, strain RIC1, active compounds read low); 0.694 (active) (S. cerevisiae deletion strains, locus YLR058C, strain SHM2 (second series), active compounds read low); 0.487 (active) (S. cerevisiae deletion strains, locus YLR085C, strain ARP6, active compounds read low); 0.428 (active) (S. cerevisiae deletion strains, locus YLR262C, strain YPT6, active compounds read low); 0.854 (active) (S. cerevisiae deletion strains, locus YML094W, strain GIM5, active compounds read low); 0.612 (active) (S. cerevisiae deletion strains, locus YMR219W, strain ESC1, active compounds read low). Besides, the normalized growth reads like this: under setting [4], 0.456 (active); under setting [5], 0.561 (active); (S. cerevisiae deletion strains, locus YNL128W, strain TEP1, active compounds read low) 0.881 (active); (S. cerevisiae deletion strains, locus YNL153C, strain GIM3, active compounds read low) 0.534 (active); (S. cerevisiae deletion strains, locus YNL298W, strain CLA4 (second series), active compounds read low) 0.742 (active); under setting [6], 0.798 (active). Also, the normalized growth runs as follows: (S. cerevisiae deletion strains, locus YNR030W, strain Alg12, active compounds read low) 0.664 (active); under setting [7], 0.523 (active); (S. cerevisiae deletion strains, locus YPL241C, strain CIN2, active compounds read low) 0.748 (active); (S. cerevisiae deletion strains, locus YPR135W, strain CTF4, active compounds read low) 0.714; (S. cerevisiae strains, strain wild type, active compounds read low) 0.836 (active).

Consider `O=C(O)/C(=C/c1c(C(=O)O)[nH]c2cc(Cl)cc(Cl)c12)c1ccccc1`, for which the normalized growth by setting is: under setting [1], 0.99; (S. cerevisiae deletion strains, locus YAL040C, strain CLN3, active compounds read low) 1.07; (S. cerevisiae deletion strains, locus YCL061C, strain MRC1 (second series), active compounds read low) 0.977; under setting [2], 0.979; (S. cerevisiae deletion strains, locus YDR363W, strain ESC2, active compounds read low) 1.03; (S. cerevisiae deletion strains, locus YER002W, strain NOP16, active compounds read low) 0.993. Besides, the normalized growth by setting is: (S. cerevisiae deletion strains, locus YGR229C, strain SMI1, active compounds read low) 0.999; under setting [3], 0.988; under setting [4], 0.979; under setting [5], 1.01; (S. cerevisiae deletion strains, locus YNL175C, strain NOP13, active compounds read low) 0.996; (S. cerevisiae deletion strains, locus YNL197C, strain WHI3, active compounds read low) 0.98. Besides, the normalized growth reads like this: (S. cerevisiae deletion strains, locus YNL224C, strain SQS1, active compounds read low) 0.977; under setting [6], 0.975; (S. cerevisiae deletion strains, locus YOR083W, strain WHI5 (second series), active compounds read low) 0.99; under setting [7], 0.985.
